PubChem BioAssay (EPA / NIEHS)
Active and inactive are the calls of the source. How the source made its calls: active means hit-call score of the fitted dose curve at least 0.9, where 1 is the maximum; inactive means score below 0.9.

Key:
Details in all cases: mRNA level, 48 h; actives raise or lower the signal
[1] = read-out: Cytochrome P450 3A7 (Homo sapiens) (UniProt P24462); assay: LTEA_HepaRG_CYP3A7: Life Technologies and Expression Analysis (LTEA) Assay for CYP3A7 using HepaRG (AID 2283492)
Outline: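 Differentiated HepaRG cells in serum-free induction medium exposed 48 h in duplicate to 8-point half-log series from 100 uM top in 0.5% DMSO. CYP3A7 mRNA by qRT-PCR, normalized to ACTB/GAPDH/POLR2A, bidirectional fit versus DMSO.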

CYP3A5 (gene 1577) = assay: LTEA_HepaRG_CYP3A5: Life Technologies and Expression Analysis (LTEA) Assay for CYP3A5 using HepaRG (AID 2283493)
Outline: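 qRT-PCR read-out: CYP3A5 transcript in HepaRG lysates, housekeeping-normalized (ACTB/GAPDH/POLR2A), fitted bidirectionally against 0.5% DMSO baseline. Exposure 48 h, eight half-log concentrations up to 100 uM, duplicates.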

[2] = read-out: Fatty Acid-Binding Protein 1 (FABP1), FABP1 (gene 2168); assay: LTEA_HepaRG_FABP1: Life Technologies and Expression Analysis (LTEA) Assay for Fatty Acid-Binding Protein 1 (FABP1) using HepaRG (AID 2283494)
Outline: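 FABP1 expression by TaqMan qRT-PCR, normalised to three housekeeping genes, in HepaRG cells after 48 h chemical treatment. Eight-point half-log series topping at 100 uM in 0.5% DMSO, duplicates; gain or loss fitted relative to vehicle.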

[3] = read-out: Glutathione S-Transferase (GSTA2), GSTA2 (gene 2939); assay: LTEA_HepaRG_GSTA2: Life Technologies and Expression Analysis (LTEA) Assay for Glutathione S-Transferase (GSTA2) using HepaRG (AID 2283497)
Outline: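 GSTA2 transcript levels came from Fluidigm TaqMan qRT-PCR normalized to three housekeeping genes, fitted in both directions against DMSO. HepaRG cultures received chemicals for 48 h in serum-free induction medium (0.5% DMSO), 8 half-log concentrations up to 100 uM, duplicate.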

[4] = read-out: Glutamate-cysteine ligase catalytic (GCLC), GCLC (gene 2729); assay: LTEA_HepaRG_GCLC: Life Technologies and Expression Analysis (LTEA) Assay for Glutamate-cysteine ligase catalytic (GCLC) using HepaRG (AID 2283498)
Outline: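 Expression by TaqMan qRT-PCR, normalized to three housekeeping genes (ACTB, GAPDH, POLR2A), with up- or down-regulation fitted against DMSO. HepaRG cells dosed in duplicate for 48 h with 8 half-log concentrations up to 100 uM, vehicle 0.5% DMSO.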

[5] = read-out: growth arrest and DNA damage 45 (GADD45G), GADD45G (gene 10912); assay: LTEA_HepaRG_GADD45G: Life Technologies and Expression Analysis (LTEA) Assay for growth arrest and DNA damage 45 (GADD45G) using HepaRG (AID 2283499)
Outline: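 Differentiated human HepaRG cells, 48 h post-plating, exposed 48 h in serum-free induction medium to 8 half-log concentrations (top 100 uM, 0.5% DMSO) in duplicate. GADD45G mRNA measured by Fluidigm TaqMan qRT-PCR, normalized to ACTB, GAPDH, POLR2A; bidirectional fit versus DMSO.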

[6] = read-out: Glutamate-cysteine ligase regulatory (GCLM), GCLM (gene 2730); assay: LTEA_HepaRG_GCLM: Life Technologies and Expression Analysis (LTEA) Assay for Glutamate-cysteine ligase regulatory (GCLM) using HepaRG (AID 2283500)
Outline: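 HepaRG, 48 h dosing, 100 uM top, half-log x8, 0.5% DMSO vehicle. Readout: GCLM mRNA by TaqMan qRT-PCR, housekeeping-normalized (ACTB/GAPDH/POLR2A). Curves fit bidirectionally vs DMSO baseline.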

[7] = read-out: Glutathione S-transferase M3 (GSTM3), GSTM3 (gene 2947); assay: LTEA_HepaRG_GSTM3: Life Technologies and Expression Analysis (LTEA) Assay for Glutathione S-transferase M3 (GSTM3) using HepaRG (AID 2283501)
Outline: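 Differentiated human HepaRG cells were exposed in duplicate for 48 h in serum-free induction medium, 8 points from 100 uM top in half-log steps, 0.5% DMSO. GSTM3 mRNA was measured by TaqMan qRT-PCR, normalized to ACTB, GAPDH and POLR2A; bidirectional fit versus DMSO.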

[8] = read-out: Heat shock 70 kDa protein 1 (HSPA1A), gene 3303; assay: LTEA_HepaRG_HSPA1A: Life Technologies and Expression Analysis (LTEA) Assay for Heat shock 70 kDa protein 1 (HSPA1A) using HepaRG (AID 2283502)
Outline: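 HepaRG, 48 h exposure, 8-pt half-log CRC from 100 uM in 0.5% DMSO, duplicates. Readout: TaqMan qRT-PCR of HSPA1A mRNA, housekeeping-normalized (ACTB/GAPDH/POLR2A). Bidirectional fit vs 0.5% DMSO baseline.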

[9] = read-out: Hypoxia-inducible factor 1-alpha (Homo sapiens) (UniProt Q16665); assay: LTEA_HepaRG_HIF1A: Life Technologies and Expression Analysis (LTEA) Assay for Hypoxia-inducible factor 1 (HIF1A) Trancription factor using HepaRG (AID 2283503)
Outline: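 Gain- or loss-of-signal HIF1A mRNA changes are fitted against a DMSO baseline. HepaRG cultures receive eight concentrations, highest 100 uM, for 48 h in serum-free induction medium with 0.5% DMSO.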

[10] = read-out: 3-Hydroxy-3-Methylglutaryl-CoA Synthase 2 (HMGCS2), HMGCS2 (gene 3158); assay: LTEA_HepaRG_HMGCS2: Life Technologies and Expression Analysis (LTEA) Assay for 3-Hydroxy-3-Methylglutaryl-CoA Synthase 2 (HMGCS2) using HepaRG (AID 2283504)
Outline: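 Human HepaRG cells in serum-free induction medium were exposed in duplicate for 48 h to 8-point half-log series from 100 uM top in 0.5% DMSO. HMGCS2 mRNA measured by TaqMan qRT-PCR, normalised to ACTB, GAPDH, POLR2A; bidirectional fit versus DMSO.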

HGF (gene 3082) = assay: LTEA_HepaRG_HGF: Life Technologies and Expression Analysis (LTEA) Assay for Hepatocyte Growth Facto (HGF) using HepaRG (AID 2283505)
Outline: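 Differentiated HepaRG cells in serum-free induction medium exposed 48 h in duplicate, 8 half-log concentrations from 100 uM in 0.5% DMSO. HGF mRNA by qRT-PCR, normalised to ACTB, GAPDH, POLR2A; bidirectional fitting.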

[11] = read-out: Insulin Like Growth Factor 1 (IGF1), IGF1 (gene 3479); assay: LTEA_HepaRG_IGF1: Life Technologies and Expression Analysis (LTEA) Assay for Insulin Like Growth Factor 1 (IGF1) using HepaRG (AID 2283506)
Outline: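 qRT-PCR readout of IGF1 mRNA, normalized to three housekeeping genes, after 48 h chemical exposure of HepaRG cells. Concentrations: 8-point half-log series, top 100 uM, 0.5% DMSO vehicle. Gain or loss fitted against DMSO baseline.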

[12] = read-out: Intercellular Adhesion Molecule 1 (ICAM1), ICAM1 (gene 3383); assay: LTEA_HepaRG_ICAM1: Life Technologies and Expression Analysis (LTEA) Assay for Intercellular Adhesion Molecule 1 (ICAM1) using HepaRG (AID 2283507)
Outline: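 Differentiated human HepaRG cells in serum-free induction medium exposed 48 h in duplicate to 8 half-log concentrations (top 100 uM, 0.5% DMSO). ICAM1 mRNA quantified by TaqMan qRT-PCR, normalized to ACTB, GAPDH and POLR2A; bidirectional fitting versus DMSO.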

[13] = read-out: Insulin-like growth factor-binding protein 1 (IGFBP1), IGFBP1 (gene 3484); assay: LTEA_HepaRG_IGFBP1: Life Technologies and Expression Analysis (LTEA) Assay for Insulin-like growth factor-binding protein 1 (IGFBP1) using HepaRG (AID 2283508)
Outline: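 HepaRG cells, plated 48 h then switched to serum-free induction medium, exposed in duplicate for 48 h to 8-point half-log series from 100 uM in 0.5% DMSO. mRNA measured by qRT-PCR, normalized to ACTB/GAPDH/POLR2A; bidirectional fit versus DMSO.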

[14] = read-out: Interleukin 6 (IL6), IL6 (gene 3569); assay: LTEA_HepaRG_IL6: Life Technologies and Expression Analysis (LTEA) Assay for Interleukin 6 (IL6) using HepaRG (AID 2283509)
Outline: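 Transcript levels, normalized to three housekeeping genes, were quantified by qRT-PCR after 48 h chemical treatment of HepaRG cells. Eight-point half-log series from 100 uM in 0.5% DMSO, duplicates. Fitted both directions against DMSO baseline.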

[15] = read-out: Interleukin 6 Receptor (IL6R), IL6R (gene 3570); assay: LTEA_HepaRG_IL6R: Life Technologies and Expression Analysis (LTEA) Assay for Interleukin 6 Receptor (IL6R) using HepaRG (AID 2283510)
Outline: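 HepaRG, 48 h exposure, 8-pt half-log series, top 100 uM, 0.5% DMSO vehicle, duplicates. Read-out: TaqMan qRT-PCR of IL6R transcript, housekeeping-gene normalized. Gain or loss fitted relative to DMSO baseline.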

[16] = read-out: Potassium channel subfamily K member 1 (KCNK1), KCNK1 (gene 3775); assay: LTEA_HepaRG_KCNK1: Life Technologies and Expression Analysis (LTEA) Assay for Potassium channel subfamily K member 1 (KCNK1) using HepaRG (AID 2283511)
Outline: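 KCNK1 transcript measured by TaqMan qRT-PCR against three housekeeping genes, after HepaRG cells were treated 48 h with eight half-log concentrations (top 100 uM, 0.5% DMSO). Curves fitted bidirectionally relative to vehicle.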

[17] = read-out: Keratin 19 (KRT19), KRT19 (gene 3880); assay: LTEA_HepaRG_KRT19: Life Technologies and Expression Analysis (LTEA) Assay for Keratin 19 (KRT19) using HepaRG (AID 2283512)
Outline: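 Differentiated HepaRG cells in serum-free induction medium, exposed 48 h in duplicate to 8 half-log concentrations up to 100 uM in 0.5% DMSO. KRT19 mRNA by qRT-PCR, normalized to ACTB, GAPDH, POLR2A; bidirectional fit vs DMSO.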

Measured: outcome

Sequence of Cytochrome P450 3A7 (Homo sapiens) (P24462 whole entry, looked up): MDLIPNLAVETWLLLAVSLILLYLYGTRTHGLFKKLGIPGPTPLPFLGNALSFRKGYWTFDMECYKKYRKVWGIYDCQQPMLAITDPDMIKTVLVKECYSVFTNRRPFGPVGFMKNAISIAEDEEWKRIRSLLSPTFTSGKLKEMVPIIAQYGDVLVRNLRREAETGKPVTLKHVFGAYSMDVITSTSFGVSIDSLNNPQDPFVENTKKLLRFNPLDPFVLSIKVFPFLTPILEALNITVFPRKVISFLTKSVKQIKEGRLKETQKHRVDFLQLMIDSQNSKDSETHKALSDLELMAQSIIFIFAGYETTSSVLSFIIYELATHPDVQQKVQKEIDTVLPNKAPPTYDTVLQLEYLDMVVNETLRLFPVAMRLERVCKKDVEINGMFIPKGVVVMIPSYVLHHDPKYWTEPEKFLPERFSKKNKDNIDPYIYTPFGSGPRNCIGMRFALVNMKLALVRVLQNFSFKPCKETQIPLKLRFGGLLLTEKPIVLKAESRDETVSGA
Sequence of Hypoxia-inducible factor 1-alpha (Homo sapiens) (Q16665 whole entry, looked up): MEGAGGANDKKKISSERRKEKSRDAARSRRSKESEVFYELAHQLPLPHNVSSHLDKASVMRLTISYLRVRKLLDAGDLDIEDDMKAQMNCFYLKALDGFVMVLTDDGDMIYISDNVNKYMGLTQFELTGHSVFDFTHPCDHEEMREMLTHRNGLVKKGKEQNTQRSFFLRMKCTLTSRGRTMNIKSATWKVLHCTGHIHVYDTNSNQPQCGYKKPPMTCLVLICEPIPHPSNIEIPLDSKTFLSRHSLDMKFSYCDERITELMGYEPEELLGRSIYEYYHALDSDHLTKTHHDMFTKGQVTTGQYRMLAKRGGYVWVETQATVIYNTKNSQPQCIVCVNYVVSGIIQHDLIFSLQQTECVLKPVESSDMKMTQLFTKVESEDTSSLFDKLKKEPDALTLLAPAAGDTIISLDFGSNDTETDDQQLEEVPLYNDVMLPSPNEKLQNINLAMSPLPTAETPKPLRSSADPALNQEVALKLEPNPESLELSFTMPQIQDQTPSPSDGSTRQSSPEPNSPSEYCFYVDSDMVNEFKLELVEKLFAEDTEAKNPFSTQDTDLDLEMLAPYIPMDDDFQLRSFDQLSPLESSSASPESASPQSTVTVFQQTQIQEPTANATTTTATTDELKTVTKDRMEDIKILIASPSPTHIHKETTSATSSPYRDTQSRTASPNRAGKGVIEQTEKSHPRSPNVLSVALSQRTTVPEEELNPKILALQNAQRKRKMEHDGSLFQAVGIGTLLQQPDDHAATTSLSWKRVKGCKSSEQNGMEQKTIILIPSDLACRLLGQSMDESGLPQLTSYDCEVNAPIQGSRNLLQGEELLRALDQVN

c1cc[n+]2c(c1)-c1cccc[n+]1CC2
inactive: [1] | CYP3A5 (gene 1577) | [2] | [3] | [4] | [5] | [6] | [7] | [8] | [9] | [10] | HGF (gene 3082) | [11] | [12] | [13] | [14] | [15] | [16] | [17]
